Assay results from ChEMBL document CHEMBL4513216, “Probing the Open Global Health Chemical Diversity Library for Multistage-Active Starting Points for Next-Generation Antimalarials” (ACS Infect Dis, 2020).
The whole screen tested about 69,000 compounds, of which about 8,600 (12%) showed an effect of 50% or more. The sample as a whole holds a higher share of strong results than the screen did.

test system: Plasmodium berghei; assay: Screen against P. berghei liver stage (PbLuc), transformed with Luciferase, at 10uM; format: functional, HepG2; conditions: tested at 10 uM

Row | SMILES | INHIBITION [%]
1 | O=c1cc(N2CCCCC2)cnn1CCCn1cccn1 | -54
2 | CS(=O)(=O)NCCNc1ncnc2cccc(F)c12 | 24.9
3 | CN1CCN(Cc2ccccc2CNC(=O)c2ccc(Br)cc2F)CC1 | 30.8
4 | CCCc1noc(CCC(=O)N2CCCC(c3ccn[nH]3)C2)n1 (configuration not stated) | 16.8
5 | CC(C)(CO)Nc1c(NCc2ccccc2)c(=O)c1=O | 17.7
6 | CCCn1c(C)c(CC(=O)NCCNC(C)=O)c2c1CC(C)(C)CC2=O | -4.52
7 | COc1nn(C)c2c1CCCN(C(=O)c1cscn1)C2 | 51.2
8 | CC1c2ccsc2CCN1Cc1cc2c(cc1O)OCO2 (configuration not stated) | 18.2
9 | Cn1cc(CN2C[C@@H]3COC[C@]3(C(=O)NCCc3ccccc3)C2)cn1 | 32.2
10 | Cc1cnc(N2CC[C@H]3[C@@H]2CCC(=O)N3c2cccnc2)nc1 | 37.1
11 | CC1(C)CC(N2CCN(C3CCCC3)C(CCO)C2)CC(C)(C)C1 (configuration not stated) | -2.98
12 | CC(=O)OCc1ccc(CN2CCCCCC2c2cc(C)no2)o1 (configuration not stated) | 18.3
13 | CCc1nnc2n1CCN(C=C1NN=C(c3occc3C)O1)C2 | 11.2
14 | CC(C)n1ncc2c1NC(=O)CC21C(=O)Nc2c(Cl)ccc(Cl)c21 (configuration not stated) | 73.6
15 | CC(=O)N1CCC(NC(=O)c2cc(Cl)ccc2-n2cnnn2)CC1 | 37.7
16 | c1csc(CN2C[C@@H]3OCCN(CC4CCCO4)[C@@H]3C2)c1 (some centres not stated) | -21.5
17 | CC1CN(C(=O)Nc2ccc(Cl)c(C(=O)NC3CC3)c2)CC(C)(C)O1 (configuration not stated) | 31.9
18 | CCS(=O)(=O)c1ccc(N2CCC(NC(C)=O)CC2)cc1 | 19.7
19 | O=S(=O)(c1ccc2c(c1)OCCO2)N1CCc2ccccc2C1 | 57.6
20 | Cc1ccc(CN2CCC3(CC2)COCCN3S(C)(=O)=O)o1 | 11.6
21 | Cc1ccnc(OC[C@@]23CCO[C@@H]2CCN(S(C)(=O)=O)C3)n1 | 57.1
22 | CN(Cc1ccn[nH]1)Cc1c[nH]nc1-c1ccc(F)cc1 | 77.2
23 | CNCc1cc(C)n(-c2ccccc2OC)c1C | 70.3
24 | CN(c1nc(Cn2cnccc2=O)cs1)C1CC1 | 55.5
25 | CC1(C)CC(N(Cc2cccnc2)Cc2cccnc2)CC(C)(C)N1 | 64.9
26 | O=C1NC2(CCN(C/C=C/c3ccccc3)CC2)CC1c1ccccc1 (configuration not stated) | 63.8

Row | SMILES | INHIBITION [%]
27 | CCc1ncncc1C(=O)NCCNS(=O)(=O)c1ccc(C)cc1 | -70.7
28 | c1ccc(N2CCC3(COCCN(c4ncccn4)C3)C2)nc1 (configuration not stated) | 38.5
29 | COc1cccc(F)c1CN1CCC(c2nc(C)cc(C)n2)C1 (configuration not stated) | 43.45
30 | COCCn1cnnc1C1CCCN(C(C)C)C1 (configuration not stated) | -16.5
31 | Cc1ccccc1OC1(C(=O)O)CCN(C(=O)CCc2ccco2)CC1 | 39.3
32 | CC(CCc1ccccc1)NC(=O)CNCCCN(C)C (configuration not stated) | 52.5
33 | CCCc1nc(CN2CCCCC2Cn2cncn2)cs1 (configuration not stated) | 30.6
34 | NCCn1nc(C2CCN(Cc3ccccc3Cl)C2)c2nccnc21 (configuration not stated) | -49
35 | COCCNC(=O)NCc1ccc(-n2ccc(C(F)(F)F)n2)cc1 | -42.1
36 | CN(Cc1cn2c(n1)CN(c1ncc(F)cn1)CC2)Cc1ccco1 | 22.7
37 | CNc1ncc(CN2CCC(c3nnsc3S(C)(=O)=O)CC2)cn1 | 21.9
38 | CS(=O)(=O)CCCN(CCc1cccc(F)c1)C1CC1 | -22.3
39 | Cc1nc(C)n(CC2CCCN2c2ncnc3c2CCC3)n1 (configuration not stated) | 26.9
40 | O=C1CC(c2cccs2)Cc2[nH]c(=O)ccc21 (configuration not stated) | -32.1
41 | Cc1ccc(-c2cc(CNCCn3cc(C)cn3)on2)cc1 | 60.4
42 | CCC1CN(C(=O)c2csc3nc(-c4ccc(Cl)cc4)cn23)CCN1 (configuration not stated) | 56.1
43 | NC(=O)CN(Cc1ccc(Br)cc1)C(=O)c1ccncc1 | -9.51
44 | Cc1ccc(S(=O)(=O)N2CCN(C)c3ccncc32)cc1F | 41
45 | CCCc1n[nH]c(=O)n1Cc1ccc(OC)cc1 | -32.6
46 | Cc1ccc(N2CCCC3(CCCC(=O)N3)C2)nn1 (configuration not stated) | 3.88
47 | CC(C)c1cc(-c2cnn(C)c2C2CC2)c(C#N)c(N)n1 | -14.3
48 | O=C(NC[C@H]1OC[C@@H](NCc2cccs2)[C@@H]1O)N1CCOCC1 | -0.371
49 | CCCNC(=O)Cn1cc(OC)c(=O)cc1CSc1nc(C)cc(C)n1 | -3.83
50 | OCCNc1nccc(-c2cn3nccc3nc2C2CCCCC2)n1 | 39.7
51 | Cc1cc(C[C@@H]2CCC[C@H]2NCc2ccc(C(F)(F)F)cc2)on1 | 41.2
52 | CC1=N[C@@]2(CC[C@@H]3CN(Cc4ccccc4F)C[C@@H]32)C(=O)N1CC1CC1 | 20.1
